Pf growth 96h: P. falciparum growth inhibition at 96 hour, primary screen for plastid delayed-death inhibitors. P. falciparum luciferase reporter growth, 96 h. Potency, µM (series often up to 28.7 µM), for the others: at the highest dose activity change, negative = inhibition, most hits filed as inhibitors. actives 6.9% (n = 320,000); also: potency is read from the fitted curve at half-maximal effect; % is scaled to controls: 0 for no effect and ±100 for the full control effect
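Compounds incubated with erythrocytes infected by luciferase-expressing P. falciparum (2% hematocrit, 0.05% parasitemia final) for 96 hours, 37 C in 5% CO2. Growth inhibition scored as decreased luciferase luminescence.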
SARS PLpro yeast: inhibitors of SARS-CoV papain-like protease in yeast; actives 0.19% (n = 330,000); Potency, µM (titrated, usually from 32.9 µM), for inactives: top-dose activity, positive = growth rescue, actives largely listed as activators; S. cerevisiae expressing SARS-CoV PLpro, growth rescue; calls by dose curve; also: potency is read from the fitted curve at half-maximal effect; 0% is about no effect; nearly all actives have a fitted effect of over 55% in size
Pf growth 48h: inhibits P. falciparum growth in the first generation, 48 h | P. falciparum luciferase growth in erythrocytes, 48 h | Potency, µM (top dose mostly 28.7 µM), inactives show at the top dose activity change, negative = inhibition, hits mostly inhibitors | actives 5.9% (n = 310,000) | AID 504832; also: potency is read from the fitted curve at half-maximal effect; % is scaled to controls: 0 for no effect and ±100 for the full control effect
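Growth was read as firefly luciferase luminescence after a 48 h, 37 C, 5% CO2 exposure of compounds to reporter-bearing P. falciparum cultures (0.1% parasitemia, 2% hematocrit final) in Albumax-supplemented RPMI 1640.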
AMA1-RON2 inh: disrupts binding of P. falciparum AMA1 to RON2. AlphaScreen AMA1-biotinylated RON2 peptide binding. Potency, µM (doses to about 58.2 µM), for inactives: at the top dose activity change, negative = inhibition, actives largely listed as inhibitors. actives 0.2% (n = 360,000);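 also: potency is read from the fitted curve at half-maximal effect; 0% = vehicle wells and -100% = peptide control; nearly all actives have a fitted effect of over 45% in size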
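AMA1 (3D7) with his tag at 25 nM final met compounds first, then biotinylated RON2 peptide at 25 nM; detection used donor plus acceptor beads, 10 µg/mL apiece, read by AlphaScreen after 30 min at room temperature.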
Cycloheximide cs: counter-screen for Shiga toxin inhibitors: cycloheximide protein synthesis inhibition | AID 2314 | cell reporter, cycloheximide protein synthesis inhibition counterscreen | actives 12% (n = 300,000) | max response, %; in the data active = max response mostly above about 13%, no sharp cut-off; inactive = mostly below about 14%; also: read at 38.3 µM for the half of the compounds with a filed dose; 0% is about no effect
Shiga inhibitor: blocks Shiga toxin action in Vero cells; actives 9.2% (n = 290,000); Vero cells, Shiga toxin protein synthesis inhibition reporter; inhibition, % at 38.7 µM; in the data active = inhibition mostly above about 28%, no sharp cut-off; inactive = mostly below about 43%; also: 0% is about no effect
Numbers without * were called inactive; i = inactive; ? = inconclusive; . = not tested or not shown; + = active, no number; [ ] = remark or other dose. Rows were chosen to be rich in hits. Some 19% of all compounds tested hit in one or more screens of this group. Unless noted, calls follow the shape of the dose curve; as a rule, active = well fitted curve in the direction sought with a large enough effect; inconclusive = small, poorly fitted or top-dose-only effect, or another doubt; inactive = no such curve, though single readings can be large; an effect the other way counts as inactive or inconclusive.

SMILES	Pf growth 96h	SARS PLpro yeast	Pf growth 48h	AMA1-RON2 inh	Cycloheximide cs	Shiga inhibitor
CN(c1ccc(OCC(=O)Nc2nc3ccccc3s2)cc1)S(=O)(=O)c1ccccc1	5.2µM*	-3%	?	6%	-3	-8
Cn1cccc1/C=C(\C#N)c1ccccc1	-17%	-1%	12%	?	9	23
CCOC(=O)/C=C/C(=O)Nc1ccc(-c2nnc3n2CCCCC3)cc1	0.33µM*	0%	?	-1%	-5	-2
COCc1nc(-c2ccc(-c3ccc(OC)cc3)nc2OC)no1	?	-24%	11%	-3%	47*	+
CCC(=O)N1CCN(c2ccc(NC(=O)COc3ccccc3Cl)cc2)CC1	5.9µM*	-7%	.	-2%	-2	-21
O=C(/C=C/c1ccco1)Nc1ccc2c(c1)OCCO2	187%	-2%	i	-10%	30*	69*
CC(C)N(Cc1ccccc1)C(=S)Nc1cccnc1	7.4µM*	1%	?	3%	-5	-2
Cc1ccc(NC(=O)CNC(C)c2ccccc2)cc1 (centres undefined)	28%	2%	34%	4%	29*	50*
BrC(=C\c1ccccc1)/C=N/Nc1ccc2nncn2n1	13%	-1%	-13%	33%	11	18
Cc1c(C(=O)N2CCN(C/C=C/c3ccccc3)CC2)oc2c(F)cccc12	15%	0%	-12%	-5%[11.6 µM]	.	.
Cc1ccc(CNCC(O)(c2ccc(F)cc2)c2ccc(F)cc2)cc1	4.7µM*	4%	?	9%	-4	-1
COc1cccc(-c2cnc(C(O)c3ccc(Cl)c(F)c3)[nH]2)c1 (centres undefined)	.	.	.	-13%	.	.
CC(=O)Oc1ccc2ccccc2c1C(NC(=O)Cc1ccccc1)c1ccccc1Cl (centres undefined)	27%	-9%	2.6µM*	-5%	4	-6
Cc1c(NCc2cc(Cl)cc(Cl)c2O)c(=O)n(-c2ccccc2)n1C	-19%	0%	.	34%	-3	-10
O=C(NCCc1cn2ccsc2n1)c1cccs1	19%	-8%	30%	5%	23*	25*
COc1ccc(S(=O)(=O)Nc2cccc3cccnc23)cc1	.	.	.	.	15	-8
CN(C)S(=O)(=O)Nc1ccc(Cc2ccncc2)cc1	.	.	.	-7%	.	.
COc1ccc(S(=O)(=O)Oc2ccccc2C(=S)N2CCOCC2)cc1	?	0%	-8%	.	-2	-20
CC(=O)c1ccc(NC(=S)NCCCn2ccnc2)cc1	-42%[5.75 µM]	0%	?	-9%	1	12
Cc1ccc(C)c(S(=O)(=O)NCc2ccc(C(=O)N3CCCCCC3)cc2)c1	7.4µM*	7%	?	-17%	2	1
CC1CCC(NC(=O)CN(C)S(=O)(=O)c2ccc3c(c2)CCC(=O)N3)CC1 (centres undefined)	1.5µM*	-3%	-15%	-1%	-4	-3
CC1CCCN(S(=O)(=O)c2ccc(NC(=O)c3cccc(-n4cnnn4)c3)cc2)C1 (centres undefined)	11%	-1%	12µM*	-20%	9	22
COc1ccccc1NC(=O)c1ccc2[nH]c(C)c(C)c2c1	62%	-5%	3%[0.00184 µM]	-3%	40*	128*
CO/N=C/c1cccn1-c1nccc(N(C)C)c1C#N	31%	2%	8%	-7%	-1	3
CCCCCc1ccc(S(=O)(=O)Nc2cc(C)ccn2)cc1	74%	0%	0%	-15%	-2	2
SMILES	Pf growth 96h	SARS PLpro yeast	Pf growth 48h	AMA1-RON2 inh	Cycloheximide cs	Shiga inhibitor
CCOc1cc(-c2noc(-c3cccnc3)n2)ccc1OC	.	-3%	10%	-5%	1	-8
COCCCN(C(=O)CCOc1ccc(C)cc1)c1c(N)n(Cc2ccccc2)c(=O)[nH]c1=O	2%	-1%	-7%	-3%	.	.
O=C(Nc1ccccc1Cl)c1cc[n+]([O-])cc1	7%	15%	21%	10%	-5	-8
COC(=O)c1cccc(-c2ccc(/C=N/N3C(=O)C4C5C=CC(C6CC56)C4C3=O)o2)c1 (centres undefined)	36%	-1%	2%	-23%	9	26
Cc1ccc(NC(=O)c2ncn(CCCNCC3CCCO3)n2)cc1C (centres undefined)	.	.	.	10%	.	.
CCOC(=O)c1ccc(N2C(=O)c3n[nH]c(C)c3C2c2ccc(OC)c(OC)c2)cc1 (centres undefined)	9.3µM*	-5%	?	-10%	4	-16
O=C(NC1CC1)c1cc2c(s1)-c1ccccc1OC2	13µM*	-20%	.	3%	77*	104*
O=C(O)CCCC(=O)N1CCN(C(c2ccccc2)c2ccccc2)CC1	-24%	23%	-7%	-9%	-7	-9
COc1ccc(NC(=O)COC(=O)c2c(-c3ccccc3)noc2C)cc1	10µM*	1%	?	13%	-3	-9
CN(Cc1ccccc1)C(=O)c1ccc(NC(=O)Cc2cccc(NC(=O)C3CCCN(C(=O)CCc4ccccc4)C3)c2)cc1 (centres undefined)	1.5µM*	2%	3.7µM*	-10%	.	.
O=C1c2ccccc2C(c2nnnn2Cc2ccccc2)N1Cc1ccc2c(c1)OCO2 (centres undefined)	.	.	.	-10%	.	.
CCC1(c2ccccc2)NC(=O)N(CC(=O)Nc2cc(S(=O)(=O)N3CCOCC3)ccc2OC(C)C)C1=O (centres undefined)	?	1%	12µM*	0%	.	.
Cc1ccc(NC(=S)Nc2cc(-c3ccccc3)[nH]n2)cc1Cl	28%	-5%	?	37%	13*	48*
Nc1nc2c(ncn2C2C[C@H](O)[C@@H](CO)O2)c(=O)[nH]1 (some centres undefined)	3%	.	3%	2%	.	.
COc1ccc(N2CCN(C(=O)c3ccccc3N(C)S(=O)(=O)c3ccc(C)cc3)CC2)cc1	10µM*	-4%	?	?	0	-9
O=C(NC1CC2CCCC(C1)N2C(=O)NC1CCCCC1)c1ccc(F)cc1 (centres undefined)	.	-2%	?	-2%	-6	-6
c1ccc(CC2=NCCN2)cc1	?	1%	-26%[12.8 µM]	7%	-3	-21
COCc1c(C(=O)N2CCN(Cc3nc4ccccc4s3)CC2)oc2ccccc12	-28%	-4%	-10%	-9%[11.6 µM]	.	.
Cc1ccc([N+](=O)[O-])cc1NC(=O)c1ccc2c(c1)OCO2	4%	0%	25%	0%	1	68
FC(F)Oc1ccc(-n2cc(-c3ccccc3)[n+]3c2CCCCC3)cc1	?	-1%	1.2µM*	-1%	0	17
COc1ccc(CCNC(=O)CSc2cn(Cc3ccccc3)c3ccccc23)cc1OC	?	6%	?	-2%	-5	-11
Cc1ccc(NC(=O)NCC(c2ccccc2)N(C)C)cc1 (centres undefined)	10%	-2%	.	5%	35*	68*
Cc1c(OC(C(=O)O)c2ccccc2)ccc2c1oc(=O)c1ccccc12 (centres undefined)	?	-2%	25%	-19%	-1	-7

Screens from PubChem BioAssay.
